In the supplement of paper PMC6555819:

How the values were obtained:
Assay in all cases: PBM binding z-score (relative to random genomic background probes); higher = stronger binding; sequences stand for … in GC…GCGATTGACAGCGTAGAATGAAGG
[1] = system: FXR:RXRa (NR concentration 270 nM, RXRa partner concentration 90 nM)
In short: (§1)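 Custom Agilent 4×180K protein-binding microarrays carried double-stranded probes, each with a 34-nt variable region. These regions held direct-repeat seeds, single-nucleotide variants, half-site ablations and random human genomic background sequences. Ligand-free nuclear receptor dimers were incubated on the arrays for 1 h, antibodies against each partner (one per run) detected binding, and scanned fluorescence was regression-normalized. Binding z-scores take the random background probes as reference.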

[2] = system: LXRa:RXRa (NR concentration 270 nM, RXRa partner concentration 90 nM)
In short: as §1

[3] = system: LXRa homodimer (NR concentration 270 nM)
In short: as §1

[4] = system: LXRb:RXRa (NR concentration 270 nM, RXRa partner concentration 90 nM)
In short: as §1

[5] = system: LXRb homodimer (NR concentration 270 nM)
In short: as §1

[6] = system: PPARa:RXRa (NR concentration 270 nM, RXRa partner concentration 90 nM)
In short: as §1

[7] = system: PPARg:RXRa (NR concentration 180 nM, RXRa partner concentration 90 nM)
In short: as §1

[8] = system: PPARg:RXRa 270nM:90nM, anti-RXR (NR concentration 270 nM, RXRa partner concentration 90 nM)
In short: as §1

[9] = system: PPARg:RXRa 30nM:10nM, anti-RXR (NR concentration 30 nM, RXRa partner concentration 10 nM)
In short: as §1

[10] = system: PPARg:RXRa 90nM:30nM, anti-RXR (NR concentration 90 nM, RXRa partner concentration 30 nM)
In short: as §1

[11] = system: PPARg:RXRa DBDmut IVT, anti-RXR (DBD mutation: RXRa K156A/R161A, NR concentration 270 nM, RXRa partner concentration 90 nM)
In short: as §1

[12] = system: PPARg:RXRa IVT, anti-PPARg (NR concentration 270 nM, RXRa partner concentration 90 nM)
In short: as §1

[13] = system: PPARg DBDmut:RXRa IVT, anti-PPARg (DBD mutation: PPARg1 K132A/R137A, NR concentration 270 nM, RXRa partner concentration 90 nM)
In short: as §1

[14] = system: PPARg DBDmut IVT, anti-PPARg (DBD mutation: PPARg1 K132A/R137A, NR concentration 270 nM)
In short: as §1

[15] = system: PPARg homodimer (NR concentration 180 nM)
In short: as §1

[16] = system: PXR:RXRa (NR concentration 270 nM, RXRa partner concentration 90 nM)
In short: as §1

[17] = system: PXR homodimer (NR concentration 270 nM)
In short: as §1

[18] = system: RARa:RXR (NR concentration 270 nM, RXRa partner concentration 90 nM)
In short: as §1

[19] = system: RARa homodimer (NR concentration 270 nM)
In short: as §1

[20] = system: RARb:RXRa (NR concentration 270 nM, RXRa partner concentration 90 nM)
In short: as §1

With CCAGCCAGGTGAAAGGTAACTCAGTCTGGTACGC the PBM binding z-score [1] was 0.269, the PBM binding z-score [2] was 0.156 and the PBM binding z-score [3] was -0.445. For the same sequence, the PBM binding z-score [4] was 0.354, the PBM binding z-score [5] was -1.15 and the PBM binding z-score [6] was 3.65. It also gave a PBM binding z-score [7] of 6.97, a PBM binding z-score [8] of 6.34 and a PBM binding z-score [9] of 5.76. The PBM binding z-score [10] was 7.61, the PBM binding z-score [11] was 2.75 and the PBM binding z-score [12] was 3.85. It also gave a PBM binding z-score [13] of -0.331, a PBM binding z-score [14] of -0.965 and a PBM binding z-score [15] of 1.03. For the same sequence, the PBM binding z-score [16] was 0.479, the PBM binding z-score [17] was -0.522 and the PBM binding z-score [18] was 1.32. For the same sequence, the PBM binding z-score [19] was -0.603 and the PBM binding z-score [20] was 0.935.
CTTCGGAGGACAACAGGAGGTCAGAGCTGCCAGA showed a PBM binding z-score [1] of 1.34, a PBM binding z-score [2] of 2.65 and a PBM binding z-score [3] of 2.21. For the same sequence, the PBM binding z-score [4] was 1.45, the PBM binding z-score [5] was -0.45 and the PBM binding z-score [6] was 2.23. The PBM binding z-score [7] was 0.516, the PBM binding z-score [8] was 0.602 and the PBM binding z-score [9] was -0.765. For the same sequence, the PBM binding z-score [10] was 0.051, the PBM binding z-score [11] was 0.0715 and the PBM binding z-score [12] was 0.767. It also gave a PBM binding z-score [13] of -2.3, a PBM binding z-score [14] of -1.62 and a PBM binding z-score [15] of 1.69. For the same sequence, the PBM binding z-score [16] was 2.41, the PBM binding z-score [17] was 0.525 and the PBM binding z-score [18] was 2.64. It also gave a PBM binding z-score [19] of 0.557 and a PBM binding z-score [20] of 2.98.
Work on TCTTGTAGATCAACAGGAGATTAAGAAAGATCGA yielded a PBM binding z-score [1] of -0.494, a PBM binding z-score [2] of -0.198 and a PBM binding z-score [3] of -0.713. For the same sequence, the PBM binding z-score [4] was -0.321, the PBM binding z-score [5] was -0.695 and the PBM binding z-score [6] was 0.133. For the same sequence, the PBM binding z-score [7] was 0.237, the PBM binding z-score [8] was 0.964 and the PBM binding z-score [9] was 2.14. For the same sequence, the PBM binding z-score [10] was 1.68, the PBM binding z-score [11] was 1.37 and the PBM binding z-score [12] was 0.548. The PBM binding z-score [13] was 1.52, the PBM binding z-score [14] was 0.865 and the PBM binding z-score [15] was -0.322. The PBM binding z-score [16] was -0.306, the PBM binding z-score [17] was -0.21 and the PBM binding z-score [18] was -0.526. The PBM binding z-score [19] was -0.298 and the PBM binding z-score [20] was -0.393.
Work on CGTCCAAGGTCCTAGGAGGTCAGTGAAGACAGAT yielded a PBM binding z-score [1] of 1.97, a PBM binding z-score [2] of 1.66 and a PBM binding z-score [3] of 0.256. For the same sequence, the PBM binding z-score [4] was 1.71, the PBM binding z-score [5] was -0.518 and the PBM binding z-score [6] was 2.44. For the same sequence, the PBM binding z-score [7] was 0.157, the PBM binding z-score [8] was 0.654 and the PBM binding z-score [9] was -0.57. It also gave a PBM binding z-score [10] of 0.21, a PBM binding z-score [11] of -0.235 and a PBM binding z-score [12] of 0.579. The PBM binding z-score [13] was -1.17, the PBM binding z-score [14] was -1.02 and the PBM binding z-score [15] was 1.48. For the same sequence, the PBM binding z-score [16] was 3.01, the PBM binding z-score [17] was 0.587 and the PBM binding z-score [18] was 2.87. It also gave a PBM binding z-score [19] of 0.328 and a PBM binding z-score [20] of 2.42.
Sequence CCGACCGGGGCAAAGGTTACCATACTCAGTACGA has a PBM binding z-score [1] of 2.32, a PBM binding z-score [2] of 2.1 and a PBM binding z-score [3] of 0.433. The PBM binding z-score [4] was 2.47, the PBM binding z-score [5] was -1.02 and the PBM binding z-score [6] was 4.89. The PBM binding z-score [7] was 8.71, the PBM binding z-score [8] was 7.68 and the PBM binding z-score [9] was 6.28. The PBM binding z-score [10] was 7.92, the PBM binding z-score [11] was 0.771 and the PBM binding z-score [12] was 3.62. For the same sequence, the PBM binding z-score [13] was -1.08, the PBM binding z-score [14] was -1.57 and the PBM binding z-score [15] was 1.59. The PBM binding z-score [16] was 2.84, the PBM binding z-score [17] was -0.256 and the PBM binding z-score [18] was 4.81. The PBM binding z-score [19] was -0.0897 and the PBM binding z-score [20] was 2.66.
CCTACTGGGCAATTCAGAGGTCATTGATCATATG gave a PBM binding z-score [1] of 2.49, a PBM binding z-score [2] of 4.41 and a PBM binding z-score [3] of 6.82. The PBM binding z-score [4] was 3.68, the PBM binding z-score [5] was 0.374 and the PBM binding z-score [6] was 3.51. It also gave a PBM binding z-score [7] of 0.682, a PBM binding z-score [8] of 2.06 and a PBM binding z-score [9] of 0.0551. The PBM binding z-score [10] was 0.942, the PBM binding z-score [11] was 1.37 and the PBM binding z-score [12] was 1.97. For the same sequence, the PBM binding z-score [13] was 0.00726, the PBM binding z-score [14] was -0.498 and the PBM binding z-score [15] was 2.09. For the same sequence, the PBM binding z-score [16] was 4.71, the PBM binding z-score [17] was 2.44 and the PBM binding z-score [18] was 4.45. For the same sequence, the PBM binding z-score [19] was 0.887 and the PBM binding z-score [20] was 2.82.
In the case of TCTTGTAGATCAGCAGGTTAAGAACGCTGGCCAA, the PBM binding z-score [1] is reported as -0.138, the PBM binding z-score [2] is reported as -0.0946 and the PBM binding z-score [3] is reported as -0.388. For the same sequence, the PBM binding z-score [4] was 0.178, the PBM binding z-score [5] was -0.52 and the PBM binding z-score [6] was 0.745. For the same sequence, the PBM binding z-score [7] was -0.296, the PBM binding z-score [8] was 1.38 and the PBM binding z-score [9] was 2.39. For the same sequence, the PBM binding z-score [10] was 1.59, the PBM binding z-score [11] was 1.41 and the PBM binding z-score [12] was 0.294. For the same sequence, the PBM binding z-score [13] was -0.675, the PBM binding z-score [14] was -0.754 and the PBM binding z-score [15] was -0.66. For the same sequence, the PBM binding z-score [16] was -0.00865, the PBM binding z-score [17] was -0.543 and the PBM binding z-score [18] was 0.211. The PBM binding z-score [19] was -0.75 and the PBM binding z-score [20] was 0.0804.
For CCGACTGAGGCAAGGTTACCATAACGCACAGCCA, the PBM binding z-score [1] was 0.169, the PBM binding z-score [2] was 0.738 and the PBM binding z-score [3] was -0.295. It also gave a PBM binding z-score [4] of 0.593, a PBM binding z-score [5] of -0.805 and a PBM binding z-score [6] of 0.985. The PBM binding z-score [7] was 0.898, the PBM binding z-score [8] was 0.236 and the PBM binding z-score [9] was -0.466. For the same sequence, the PBM binding z-score [10] was 0.134, the PBM binding z-score [11] was -0.0464 and the PBM binding z-score [12] was -0.0439. The PBM binding z-score [13] was -0.139, the PBM binding z-score [14] was -0.814 and the PBM binding z-score [15] was 0.4. It also gave a PBM binding z-score [16] of 0.18, a PBM binding z-score [17] of -0.0704 and a PBM binding z-score [18] of 0.645. The PBM binding z-score [19] was 0.194 and the PBM binding z-score [20] was 0.904.
CATACTAGGTCACAGAGGTCAAAGTCCGTGCGTA showed a PBM binding z-score [1] of 6.69, a PBM binding z-score [2] of 6.83 and a PBM binding z-score [3] of 7.84. For the same sequence, the PBM binding z-score [4] was 6.16, the PBM binding z-score [5] was 2.94 and the PBM binding z-score [6] was 6.09. It also gave a PBM binding z-score [7] of 8.98, a PBM binding z-score [8] of 7.72 and a PBM binding z-score [9] of 5.14. It also gave a PBM binding z-score [10] of 7.44, a PBM binding z-score [11] of 7.7 and a PBM binding z-score [12] of 8.21. The PBM binding z-score [13] was 1.7, the PBM binding z-score [14] was 0.913 and the PBM binding z-score [15] was 4.99. For the same sequence, the PBM binding z-score [16] was 6.49, the PBM binding z-score [17] was 11.3 and the PBM binding z-score [18] was 6.62. It also gave a PBM binding z-score [19] of 2.6 and a PBM binding z-score [20] of 5.27.
